# Records with an inconclusive call do not appear. A call without a number means that no potency is given here. The source made the active and inactive calls. The call rests on the fitted dose curve; in most records, active means well fitted inhibition curve with a large enough effect; inconclusive means small, poorly fitted or top-dose-only effect; inactive means flat fitted curve, though single readings scatter.
# Experiments:
# Experiment in all cases: qHTS profiling for inhibitors of Plasmodium falciparum proliferation (AID 504749); further: nearly all actives have a fitted effect of over 60% in size
# Conditions in all cases: P. falciparum in erythrocytes, SYBR Green DNA, 72 h; series mostly up to 28.7 µM
# [1] = test system: CP286
# Method in brief: (§1)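 SYBR Green fluorescence (ex 485 nm, em 535 nm) reports parasite DNA after 72 h compound exposure of infected red cells at 0.3% parasitemia, 2.5% hematocrit; signal normalized to 0.29 uM artemisinin and vehicle wells.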
# [2] = test system: CP291
# Method in brief: as §1
# [3] = test system: CP297
# Method in brief: as §1
# [4] = test system: CP305
# Method in brief: as §1
# [5] = test system: CP315
# Method in brief: as §1
# [6] = test system: CP329
# Method in brief: as §1
# [7] = test system: CP335
# Method in brief: as §1
# [8] = test system: DFO2036
# Method in brief: as §1
# [9] = test system: DIV14
# Method in brief: as §1
# [10] = test system: DIV17
# Method in brief: as §1
# [11] = test system: DIV30
# Method in brief: as §1
# [12] = test system: Dd2
# Method in brief: as §1
# [13] = test system: ECU
# Method in brief: as §1
# [14] = test system: GB4
# Method in brief: as §1
# [15] = test system: HB3
# Method in brief: as §1
# [16] = test system: ICS
# Method in brief: as §1
# [17] = test system: JCK
# Method in brief: as §1
# [18] = test system: N140
# Method in brief: as §1
# [19] = test system: CP325
# Method in brief: as §1
# [20] = test system: FAB9
# Method in brief: as §1
# Potency means the concentration at half of the fitted maximal effect.
Structure (SMILES),Potency [1],Potency [2],Potency [3],Potency [4],Potency [5],Potency [6],Potency [7],Potency [8],Potency [9],Potency [10],Potency [11],Potency [12],Potency [13],Potency [14],Potency [15],Potency [16],Potency [17],Potency [18],Potency [19],Potency [20]
O=C(Nc1cccc(C2=NCCN2)c1)Nc1cccc(C2=NCCN2)c1,2 µM (active),15.1 µM (active),13.5 µM (active),7.57 µM (active),16.9 µM (active),13.5 µM (active),12 µM (active),1.78 µM (active),3.01 µM (active),4.26 µM (active),13.5 µM (active),0.891 µM (active),3.16 µM (active),3.79 µM (active),10 µM (active),2.24 µM (active),5.01 µM (active),4.47 µM (active),,
Cc1ccc(S(=O)(=O)NC(=O)NC2CCCC2)cc1,inactive,inactive,,inactive,inactive,inactive,inactive,inactive,inactive,inactive,inactive,inactive,inactive,inactive,inactive,inactive,inactive,inactive,inactive,inactive
CCN(CC)CCNC(=O)c1cc(Br)c(N)cc1OC,inactive,inactive,,inactive,inactive,inactive,inactive,inactive,inactive,inactive,inactive,inactive,inactive,inactive,inactive,inactive,inactive,inactive,inactive,inactive
CCOC(=O)Nc1ccc2c(c1)N(C(=O)CCN1CCOCC1)c1ccccc1S2,inactive,inactive,inactive,inactive,,inactive,inactive,inactive,inactive,,inactive,inactive,inactive,inactive,inactive,inactive,inactive,inactive,inactive,inactive
C/C=C/C=N/NC(=O)c1ccncc1,inactive,inactive,,inactive,inactive,inactive,inactive,inactive,inactive,inactive,inactive,inactive,inactive,inactive,inactive,inactive,inactive,inactive,inactive,inactive
CC(C)(C)NC[C@H](O)COc1cccc2c1CCCC2=O,inactive,inactive,inactive,inactive,,inactive,inactive,inactive,,inactive,inactive,inactive,inactive,,inactive,inactive,inactive,inactive,inactive,inactive
NCc1ccccc1Sc1ccccc1CO,inactive,inactive,,inactive,inactive,inactive,,inactive,13.5 µM (active),,,10 µM (active),inactive,,inactive,8.91 µM (active),inactive,,inactive,inactive
NC(N)=NCc1cccc(I)c1,inactive,inactive,,inactive,inactive,inactive,,inactive,inactive,inactive,inactive,inactive,inactive,inactive,inactive,,inactive,inactive,inactive,inactive
Cc1ccc(O)c([C@H](CCN(C(C)C)C(C)C)c2ccccc2)c1,3.98 µM (active),9.53 µM (active),,7.57 µM (active),16.9 µM (active),13.5 µM (active),5.36 µM (active),5.01 µM (active),1.35 µM (active),1.2 µM (active),6.01 µM (active),2.51 µM (active),3.98 µM (active),1.51 µM (active),7.94 µM (active),1 µM (active),7.94 µM (active),2 µM (active),10.7 µM (active),8.91 µM (active)
COc1ccc(CCN(C)CCCN2CCc3cc(OC)c(OC)cc3CC2=O)cc1OC,inactive,inactive,,inactive,inactive,inactive,inactive,inactive,inactive,inactive,inactive,,inactive,inactive,inactive,,inactive,inactive,inactive,inactive
O=C(Oc1cccc2cccnc12)c1ccccc1,inactive,inactive,inactive,inactive,,inactive,inactive,inactive,inactive,inactive,inactive,inactive,inactive,,inactive,,inactive,inactive,,inactive
CCOc1ccccc1C(N)=O,inactive,,inactive,inactive,inactive,inactive,inactive,inactive,inactive,inactive,inactive,inactive,inactive,inactive,inactive,inactive,inactive,inactive,inactive,inactive
CN1CCN(CCC(=O)N2c3ccccc3Sc3ccc(C(F)(F)F)cc32)CC1,,inactive,inactive,inactive,inactive,inactive,,inactive,8.49 µM (active),8.49 µM (active),,,,,inactive,7.08 µM (active),inactive,,inactive,inactive
CCN(CC)CCOC(=O)C1(c2ccccc2)CCCC1,,,,,,inactive,,inactive,,,inactive,8.91 µM (active),inactive,,inactive,,,inactive,,inactive
CC[N+](C)(CC)CCOC(=O)C(O)(c1ccccc1)C1CCCCC1 (centres undefined),,,,,inactive,inactive,,,inactive,,inactive,,inactive,,,,inactive,inactive,inactive,inactive
CN1CCN(C2=Nc3ccccc3Sc3ccc(Cl)cc32)CC1,,,,inactive,inactive,inactive,,inactive,,,,,inactive,,inactive,11.2 µM (active),inactive,,inactive,inactive
Clc1cccc(C(c2ccc3nc[nH]c3c2)n2ccnc2)c1 (centres undefined),,,,,,,,10 µM (active),15.1 µM (active),13.5 µM (active),12 µM (active),,3.16 µM (active),12 µM (active),,5.62 µM (active),inactive,10 µM (active),,
CC1CCc2c(N3CCC(O)CC3)c(F)cc3c(=O)c(C(=O)O)cn1c23 (centres undefined),,,inactive,,inactive,inactive,,,,inactive,inactive,inactive,inactive,,inactive,,inactive,,inactive,inactive
CN1CCC[C@@H]1CCO[C@](C)(c1ccccc1)c1ccc(Cl)cc1,,,,,inactive,,,inactive,,6.75 µM (active),inactive,,inactive,,inactive,10 µM (active),inactive,,inactive,inactive
CCN(CC)CCOc1ccccc1C(=O)CCc1ccccc1,,,,,inactive,,,,6.75 µM (active),7.57 µM (active),,4.47 µM (active),inactive,,inactive,,inactive,,,inactive
OC(C#CCN1CCCC1)(c1ccccc1)c1ccccc1,,,12 µM (active),,inactive,,,,,13.5 µM (active),,8.91 µM (active),,6.75 µM (active),inactive,,inactive,11.2 µM (active),,inactive
